For test [1], the target named is Thioredoxin reductase 1, cytoplasmic (Rattus norvegicus) (UniProt O89049). Put plainly: qHTS Assay for Substrates of Mammalian Selenoprotein Thioredoxin Reductase 1 (TrxR1) (AID 488772).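 Further: series mostly up to about 57 µM; 0% is about no effect; a drop in NADPH fluorescence below the no-compound background marks a TrxR1 substrate.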 In outline:
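In this dual-purpose format, potential substrates are identified from the first fluorescence read after selenite addition, not from the 8-minute delta. Rat enzyme is preincubated with NADPH and then with compound at ~22 deg C.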

The target in test [2] is Flap endonuclease 1 (Homo sapiens) (UniProt P39748). Put plainly: qHTS Validation Assay for the Inhibitors of Human Flap endonuclease 1 (FEN1) (AID 488816). Further: on the % scale 0 is the no-effect control and ±100 the full control effect. In outline:
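qHTS format: compounds and 10 nM FEN1 incubated 15 min at room temperature before adding 50 nM substrate. Cleavage followed by reads at 0 and 15 min; normalized data fitted to a four-parameter Hill curve.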

The target in test [3] is M-phase phosphoprotein 8 (Homo sapiens) (UniProt Q99549). Put plainly: qHTS Validation Assay for Inhibitors for MPP8 Chromodomain Interactions with Methylated Histone Tails (AID 488949). Further: nearly all actives have a fitted effect of over 55% in size. Further: potency means the concentration at half of the fitted maximal effect. A digest of the protocol: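 50 nM MPP8 + 50 nM b-H3K9me3 peptide, PBS pH 7.4/0.01% Tween-20, 30 min RT; + cpd 30 min RT; + AlphaScreen donor/Ni-chelate acceptor beads 10 ug/mL final, 30 min dark; luminescence read.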
Chain of M-phase phosphoprotein 8 (Homo sapiens) (Q99549 whole entry, looked up): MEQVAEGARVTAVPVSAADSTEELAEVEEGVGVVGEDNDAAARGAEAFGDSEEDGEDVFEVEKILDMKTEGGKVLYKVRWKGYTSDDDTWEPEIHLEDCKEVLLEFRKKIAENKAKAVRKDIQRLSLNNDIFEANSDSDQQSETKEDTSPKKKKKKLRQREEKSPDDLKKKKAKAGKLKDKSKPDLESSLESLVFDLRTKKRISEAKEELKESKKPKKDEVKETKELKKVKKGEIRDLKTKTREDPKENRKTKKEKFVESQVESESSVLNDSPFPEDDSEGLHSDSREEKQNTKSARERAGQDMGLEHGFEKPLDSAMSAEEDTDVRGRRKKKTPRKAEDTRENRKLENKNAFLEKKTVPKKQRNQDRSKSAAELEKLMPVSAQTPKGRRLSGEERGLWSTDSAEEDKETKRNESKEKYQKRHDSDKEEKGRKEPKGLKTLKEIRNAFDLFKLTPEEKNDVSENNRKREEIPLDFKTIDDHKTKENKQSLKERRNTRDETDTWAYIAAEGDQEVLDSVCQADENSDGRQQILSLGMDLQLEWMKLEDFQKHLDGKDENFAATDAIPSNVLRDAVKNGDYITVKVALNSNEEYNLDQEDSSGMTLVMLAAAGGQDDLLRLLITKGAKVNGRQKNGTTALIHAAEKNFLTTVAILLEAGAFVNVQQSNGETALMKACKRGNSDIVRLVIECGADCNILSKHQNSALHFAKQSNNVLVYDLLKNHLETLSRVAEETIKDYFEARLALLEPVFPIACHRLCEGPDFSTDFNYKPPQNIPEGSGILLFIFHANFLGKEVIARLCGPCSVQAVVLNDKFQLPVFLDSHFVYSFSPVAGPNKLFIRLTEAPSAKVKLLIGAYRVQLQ
(qHTS replaces the single test concentration by a dilution series.)

The target of test [4] is Chromobox protein homolog 1 (Homo sapiens) (UniProt P83916). Description: qHTS Validation Assay for Inhibitors of HP1-beta Chromodomain Interactions with Methylated Histone Tails (AID 488953). Further: nearly all actives have a fitted effect of over 50% in size. Further: potency means the concentration at half of the fitted maximal effect. A digest of the protocol: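 Compounds pinned into a preassembled complex of HP1-beta and trimethyl-K9 histone H3(1-18) biotin peptide (50 nM each; PBS pH 7.4, 0.01% Tween-20). After 30 min, bead-based AlphaScreen detection followed.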
Chain of Chromobox protein homolog 1 (Homo sapiens) (P83916 whole entry, looked up): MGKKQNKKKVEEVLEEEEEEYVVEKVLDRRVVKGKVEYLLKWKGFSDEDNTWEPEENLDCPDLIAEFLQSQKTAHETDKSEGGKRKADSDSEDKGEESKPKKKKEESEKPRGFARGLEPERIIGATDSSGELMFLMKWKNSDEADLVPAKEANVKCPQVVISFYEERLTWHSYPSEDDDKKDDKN

In test [5] the target is Methanococcus maripaludis chaperonin (MmCpn) (UniProt Q6LX38). Description: High-Throughput Screening for Modulators of Cytosolic Chaperonin Activity: MmCpn Primary Screen (AID 488978).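 Further: 50 nM MmCpn enzyme hydrolysing 30 µM ATP at 37 °C; 0% is about no effect.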 In outline:
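Steps: chaperonin 50 nM final; add compound, 5 min RT; start with ATP, 30 uM final; hold 10 min at 37C; add ADP Transcreener HTRF reagent, 5 min; read ex 320, em 590 and 665 nm.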

The target of test [6] is D(1A) dopamine receptor (Homo sapiens) (UniProt P21728). Description: HTS Assay for Allosteric Agonists of the Human D1 Dopamine Receptor: Primary Screen for Agonists (AID 488981). Further: 0% is about no effect. A digest of the protocol: (§1)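 Calcium flux in an inducible, force-coupled HEK293 Trex D1 line (overnight at 30 C): agonist mode is the 180 s kinetic read after compound; potentiator mode is the following 180 s read after dopamine at EC20.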
Chain of D(1A) dopamine receptor (Homo sapiens) (P21728 whole entry, looked up): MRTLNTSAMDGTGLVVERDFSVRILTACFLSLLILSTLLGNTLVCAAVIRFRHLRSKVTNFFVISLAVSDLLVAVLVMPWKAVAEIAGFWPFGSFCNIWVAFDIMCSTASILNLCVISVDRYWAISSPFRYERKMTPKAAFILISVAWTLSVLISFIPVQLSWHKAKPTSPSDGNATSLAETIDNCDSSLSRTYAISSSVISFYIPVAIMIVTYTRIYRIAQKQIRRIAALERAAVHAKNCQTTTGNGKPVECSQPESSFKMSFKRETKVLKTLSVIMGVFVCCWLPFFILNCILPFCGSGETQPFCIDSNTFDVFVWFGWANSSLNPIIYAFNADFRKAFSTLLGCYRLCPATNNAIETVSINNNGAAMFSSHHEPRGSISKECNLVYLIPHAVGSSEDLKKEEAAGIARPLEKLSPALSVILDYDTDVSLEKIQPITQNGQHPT

For test [7] the target is unchanged. Put plainly: HTS Assay for Allosteric Agonists of the Human D1 Dopamine Receptor: Primary Screen for Antagonists (AID 488983).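 Further: calcium flux response to an EC80 dopamine challenge measured with no-wash dye; nearly all actives have a fitted effect of over 65% in size.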 Further: potency means the concentration at half of the fitted maximal effect. In outline:
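In this primary screen, compounds are applied to calcium-dye-loaded HEK293 T-REx cells with force-coupled D1 expression induced overnight at 30 C. An EC80 of dopamine follows the 180 s compound phase, and calcium is monitored for a further 180 s.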

In test [8] the target is ATPase family AAA domain-containing protein 5 (Homo sapiens) (UniProt Q96QE3). Put plainly: Validation screen for small molecules that inhibit ELG1-dependent DNA repair in human embryonic kidney (HEK293T) cells expressing luciferase-tagged ELG1 (AID 493107). Further: nearly all actives have a fitted effect of over 70% in size. Further: potency means the concentration at half of the fitted maximal effect. In outline:
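Compounds reducing 5-fluorouridine-driven ELG1-luciferase signal in HEK293T cells were scored; exposure lasted 16 hr at 37 °C with luminescence detected via ONE-Glo.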

Test [9] in a line: Nrf2 qHTS screen for inhibitors: Validation (AID 493153; active means well fitted inhibition curve with a large enough effect in the main read-out, with a control signal flat, not every such curve was filed as active). Conditions: Potency: luciferase luminescence; viability change: measured here: cytotoxicity max response. In outline:
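In this counterscreened reporter format, each well gives two signals: CellTiter-Fluor fluorescence for cytotoxicity and ARE-luciferase luminescence for Nrf2 function. A549 ARE_Fluc cells in 5% FBS OPTI-MEM were exposed to compound titrations for 18-24 h.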

A short description of test [10]: qHTS for Inhibitors of Cell Surface uPA Generation: Validation Assay (AID 493164).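 Further: RAW 264.7 macrophage cells exposed to compound for 18 h; 0% is about no effect.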 In outline: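 Compounds are titrated over seven points (2.45 nM–38.3 uM final) onto pre-plated RAW 264.7 cells and incubated for 18 h. Retained intracellular ATP, measured with ATP-Lite, indicates blocked lethal factor entry.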
The target in test [11] is D(1A) dopamine receptor (Homo sapiens) (UniProt P21728). Put plainly: HTS Assay for Allosteric Agonists of the Human D1 Dopamine Receptor: Primary Screen for Potentiators (AID 488982). Further: 0% is about no effect. In outline: as §1
The nature of test [12]: Validation screen for small molecules that induce genotoxicity in human embryonic kidney (HEK293T) cells expressing luciferase-tagged ELG1 (AID 493106). Further: 0% is about no effect. A digest of the protocol: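 In this validation screen, increased ELG1-luciferase signal flags compounds causing genetic stress. HEK293T reporter cells are treated 16 hr (37 °C, 5% CO2), developed with ONE-Glo for 30 min at room temperature, and imaged on a CCD-based reader.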

Test [13] deals with Transient receptor potential cation channel subfamily V member 1 (Homo sapiens) (UniProt Q8NER1). Description: HTS Assay for Compounds that Act as Enhancers of the Vanilloid Receptor 1 (AID 488979). Further: 0% is about no effect. In outline: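 Calcium influx kinetics via Fluo-8 (480/520 nm) in TRPV1-expressing cells, 2000/well cultured overnight at 35.5C. Compound-alone read 3 min (agonist phase), followed by EC20 capsaicin challenge for 2 min (enhancer phase).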
Chain of Transient receptor potential cation channel subfamily V member 1 (Homo sapiens) (Q8NER1 whole entry, looked up): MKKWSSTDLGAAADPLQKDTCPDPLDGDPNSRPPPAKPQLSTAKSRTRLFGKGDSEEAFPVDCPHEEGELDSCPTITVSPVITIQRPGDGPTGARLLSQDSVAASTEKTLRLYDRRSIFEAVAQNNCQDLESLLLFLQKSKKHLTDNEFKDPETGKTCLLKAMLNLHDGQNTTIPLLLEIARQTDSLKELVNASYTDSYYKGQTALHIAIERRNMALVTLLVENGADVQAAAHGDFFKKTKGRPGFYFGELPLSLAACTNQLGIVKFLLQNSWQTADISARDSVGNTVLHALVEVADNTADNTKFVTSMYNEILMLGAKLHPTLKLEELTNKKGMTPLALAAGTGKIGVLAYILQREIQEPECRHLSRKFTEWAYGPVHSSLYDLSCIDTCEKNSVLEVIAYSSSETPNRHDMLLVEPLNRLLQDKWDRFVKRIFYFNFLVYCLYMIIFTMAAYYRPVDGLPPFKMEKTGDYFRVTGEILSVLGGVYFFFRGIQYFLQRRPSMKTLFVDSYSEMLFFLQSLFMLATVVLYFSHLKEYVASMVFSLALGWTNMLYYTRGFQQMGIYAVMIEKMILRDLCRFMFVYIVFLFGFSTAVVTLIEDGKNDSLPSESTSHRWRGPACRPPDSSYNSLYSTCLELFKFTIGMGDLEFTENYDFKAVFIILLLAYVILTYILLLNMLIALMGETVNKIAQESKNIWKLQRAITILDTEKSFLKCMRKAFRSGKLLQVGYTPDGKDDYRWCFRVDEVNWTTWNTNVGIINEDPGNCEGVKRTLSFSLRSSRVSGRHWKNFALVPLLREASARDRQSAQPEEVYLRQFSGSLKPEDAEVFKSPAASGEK

For test [14], the target named is Thyrotropin receptor (Homo sapiens) (UniProt P16473). Description: qHTS Assay for Antagonists of the Thyroid Stimulating Hormone Receptor (AID 488980). Further: series mostly up to about 58 µM; 0% is about no effect. In outline:
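Readout is cAMP by HTRF competition between cellular cAMP and cAMP-d2 for a cryptate-labelled antibody. Antagonism was assessed in TSHR-transfected HEK293 cells stimulated with 4 nM TSH (EC80, final) in the presence of RO 20-1724.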

For test [15], the target named is Thyrotropin-releasing hormone receptor (Homo sapiens) (UniProt P34981). Description: qHTS for Small Molecule Agonists and Allosteric Enhancers of Human TRH Receptor: Validation Screen for Agonists (AID 493127;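 active means calcium activation more than 3 SD above the typical response in the agonist read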;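 further: intracellular calcium rise by fluo-8 fluorescence before TRH EC20 addition; 0% is about no effect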). Conditions: TRH receptor agonist cell assay; at 2 µM; stronger effect = higher value. In outline: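 Kinetic fluorescence assay of agonist-induced calcium release: overnight-plated TRHR cells, room-temperature fluo-8 loading, baseline then compound addition with per-second reads.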
Chain of Thyrotropin-releasing hormone receptor (Homo sapiens) (P34981 whole entry, looked up): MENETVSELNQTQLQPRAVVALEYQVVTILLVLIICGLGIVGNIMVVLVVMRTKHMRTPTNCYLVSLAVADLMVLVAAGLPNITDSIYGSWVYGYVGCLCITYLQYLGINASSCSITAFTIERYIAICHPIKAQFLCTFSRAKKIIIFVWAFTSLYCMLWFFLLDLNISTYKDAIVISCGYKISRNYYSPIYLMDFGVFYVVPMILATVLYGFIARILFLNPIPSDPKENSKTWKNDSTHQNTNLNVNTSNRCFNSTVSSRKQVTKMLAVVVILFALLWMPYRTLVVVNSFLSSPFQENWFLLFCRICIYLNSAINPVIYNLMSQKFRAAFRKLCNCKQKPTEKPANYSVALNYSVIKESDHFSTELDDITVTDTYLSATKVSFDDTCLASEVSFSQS

For test [16], the target named is Galactokinase (Homo sapiens) (UniProt P51570). Put plainly: qHTS Validation Assay for Inhibitors of Human Galactokinase (GALK) (AID 493189). Further: 0% is about no effect. In outline:
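5 nM GALK / 100 uM galactose / 35 uM ATP, 20 mM HEPES pH8.0, 5 mM MgCl2, 60 mM NaCl, 1 mM DTT, 0.01% BSA (final). RT 1 h; Kinase-Glo Plus luminescence.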

Test [17] is described as follows: Validation screen for small molecules that induce DNA re-replication in SW480 colon adenocarcinoma cells (AID 504364). Further: 0% is about no effect. A digest of the protocol: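 Hoechst-stained SW480 nuclei, imaged at 405 nm excitation after 48 hr compound exposure, were counted for elevated DNA content as the re-replication signal.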
The target of test [18] is ATP-dependent 6-phosphofructokinase (Trypanosoma brucei brucei) (UniProt O15648). Put plainly: qHTS Assay to Find Inhibitors of T. brucei phosphofructokinase: hit validation (AID 492961).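 Further: luminescence reports ADP formed as PFK phosphorylates fructose-6-phosphate with ATP; series mostly up to about 51 µM; on the % scale 0 is the no-effect control and ±100 the full control effect.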 A digest of the protocol:
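Measures ADP output of PFK (1.25 nM) at 0.1 mM ATP, 0.5 mM F6P, pH 8.0 TEA buffer with 5 mM MgCl2. No-enzyme wells define full inhibition; uninhibited enzyme wells define zero.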

Structures are written as SMILES. Inconclusive results are not listed. Some compounds were tested as several samples or in several runs, with calls that do not always agree. The source made the active and inactive calls. Unless noted, the call rests on the fitted dose curve; in most records, active means well fitted curve in the direction sought with a large enough effect; inconclusive means small, poorly fitted or top-dose-only effect, or another doubt; inactive means no such curve, though single readings can be large; an effect the other way counts as inactive or inconclusive.

Chain of ATPase family AAA domain-containing protein 5 (Homo sapiens) (Q96QE3 whole entry, looked up, the tested form may be a part): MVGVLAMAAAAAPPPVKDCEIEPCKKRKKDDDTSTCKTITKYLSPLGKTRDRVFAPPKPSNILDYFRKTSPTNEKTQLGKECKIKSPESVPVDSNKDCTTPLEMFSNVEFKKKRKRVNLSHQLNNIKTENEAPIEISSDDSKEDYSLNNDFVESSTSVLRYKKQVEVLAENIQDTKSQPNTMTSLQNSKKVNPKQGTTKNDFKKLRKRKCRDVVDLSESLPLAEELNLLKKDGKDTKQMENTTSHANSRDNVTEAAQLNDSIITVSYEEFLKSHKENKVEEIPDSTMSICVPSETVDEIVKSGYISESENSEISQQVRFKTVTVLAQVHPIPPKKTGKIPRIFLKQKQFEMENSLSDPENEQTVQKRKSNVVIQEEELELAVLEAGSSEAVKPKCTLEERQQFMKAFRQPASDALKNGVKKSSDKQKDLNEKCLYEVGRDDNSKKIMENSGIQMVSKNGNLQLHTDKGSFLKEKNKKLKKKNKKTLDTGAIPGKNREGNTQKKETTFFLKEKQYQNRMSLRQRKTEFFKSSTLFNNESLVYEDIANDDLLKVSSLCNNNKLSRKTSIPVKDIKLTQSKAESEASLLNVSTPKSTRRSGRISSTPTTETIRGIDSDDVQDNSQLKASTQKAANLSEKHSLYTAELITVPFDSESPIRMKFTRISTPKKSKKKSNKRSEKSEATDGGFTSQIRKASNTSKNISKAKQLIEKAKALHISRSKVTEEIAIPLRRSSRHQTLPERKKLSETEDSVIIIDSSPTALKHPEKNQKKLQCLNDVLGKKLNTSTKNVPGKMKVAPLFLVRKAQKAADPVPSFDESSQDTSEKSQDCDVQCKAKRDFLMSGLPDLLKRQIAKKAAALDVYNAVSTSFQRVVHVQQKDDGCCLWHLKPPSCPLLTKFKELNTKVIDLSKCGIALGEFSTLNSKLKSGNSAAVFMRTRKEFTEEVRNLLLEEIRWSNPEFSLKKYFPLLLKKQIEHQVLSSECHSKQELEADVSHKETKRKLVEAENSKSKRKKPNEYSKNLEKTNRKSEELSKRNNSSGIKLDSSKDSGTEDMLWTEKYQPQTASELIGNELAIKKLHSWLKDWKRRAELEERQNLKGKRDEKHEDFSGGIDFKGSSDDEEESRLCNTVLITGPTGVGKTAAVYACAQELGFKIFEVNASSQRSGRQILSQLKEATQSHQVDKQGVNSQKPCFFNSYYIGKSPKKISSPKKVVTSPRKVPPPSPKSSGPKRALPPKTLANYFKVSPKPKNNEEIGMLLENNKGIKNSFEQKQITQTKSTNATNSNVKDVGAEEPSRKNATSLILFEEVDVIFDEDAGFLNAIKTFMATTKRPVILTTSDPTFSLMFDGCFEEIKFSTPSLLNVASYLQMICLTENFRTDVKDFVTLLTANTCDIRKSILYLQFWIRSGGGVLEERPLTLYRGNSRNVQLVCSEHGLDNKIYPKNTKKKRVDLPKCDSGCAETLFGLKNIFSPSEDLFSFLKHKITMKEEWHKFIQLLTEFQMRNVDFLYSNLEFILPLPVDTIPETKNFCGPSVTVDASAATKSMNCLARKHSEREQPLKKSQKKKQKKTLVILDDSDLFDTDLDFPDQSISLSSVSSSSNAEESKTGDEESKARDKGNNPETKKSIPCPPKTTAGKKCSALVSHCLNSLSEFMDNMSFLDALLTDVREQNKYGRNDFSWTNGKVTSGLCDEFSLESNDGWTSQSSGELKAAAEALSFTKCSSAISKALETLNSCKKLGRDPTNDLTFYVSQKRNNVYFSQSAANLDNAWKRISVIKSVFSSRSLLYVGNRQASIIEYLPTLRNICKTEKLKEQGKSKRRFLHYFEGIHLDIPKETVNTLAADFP
Chain of Thioredoxin reductase 1, cytoplasmic (Rattus norvegicus) (O89049 whole entry, looked up): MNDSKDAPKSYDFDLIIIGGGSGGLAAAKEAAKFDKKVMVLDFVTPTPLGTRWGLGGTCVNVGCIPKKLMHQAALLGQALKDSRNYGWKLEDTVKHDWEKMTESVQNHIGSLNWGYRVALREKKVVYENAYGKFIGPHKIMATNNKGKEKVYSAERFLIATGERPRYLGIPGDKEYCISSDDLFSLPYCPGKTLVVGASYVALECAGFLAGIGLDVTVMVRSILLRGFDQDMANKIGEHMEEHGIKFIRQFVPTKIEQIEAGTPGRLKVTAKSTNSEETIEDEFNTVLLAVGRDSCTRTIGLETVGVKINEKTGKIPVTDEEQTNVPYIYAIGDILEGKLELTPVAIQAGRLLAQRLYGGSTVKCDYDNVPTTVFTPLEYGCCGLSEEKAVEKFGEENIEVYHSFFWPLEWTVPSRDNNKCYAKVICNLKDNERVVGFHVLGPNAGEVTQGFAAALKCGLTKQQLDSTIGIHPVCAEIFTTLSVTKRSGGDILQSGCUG

On to `Nc1nc(Nc2ccccc2)nc2c1ncn2[C@@H]1O[C@H](CO)[C@@H](O)[C@H]1O`, for which the Potency result in [1], in test [2], in test [3], in test [4], in [6] and in test [7] was “inactive” in each case. Also, in [9], the Potency entry is “inactive”. Besides, the result in [5] and in [10] was inactive. Further, the Potency in [8] is 5.8 µM (active). Moreover, in test [9], the viability change was -0.505%.

For the compound `CN1CC(=O)N/C1=N/C(=O)Nc1cccc(Cl)c1`, the Potency result in test [1], in test [2], in test [3], in [4], in [6] and in test [11] was “inactive” in each case. Besides, the Potency entry in test [7], in test [12] and in test [9] was “inactive” in each case. The result in test [5] and in test [10] was inactive. Moreover, in [9], the viability change is -1.94%.

Regarding `Cc1nc2sccn2c(=O)c1CCN1CCC(=C(c2ccccc2)c2ccc(F)cc2)CC1`, the Potency result in test [1], in [2], in test [3], in test [6], in [11] and in test [12] was “inactive” throughout. Also, the Potency entry in [8] and in test [9] was “inactive” each time. For the same compound, the compound was classed as inactive in test [5] and in [10]. Also, the viability change in test [9] was found to be 0.941%.

For `O=C1O/C(=C/Br)CCC1c1cccc2ccccc12` (stereo unspecified), the Potency result in test [1], in [2], in test [3], in test [4], in [6] and in test [11] was “inactive” throughout. For the same compound, the Potency entry in test [7], in [12], in test [16] and in [17] was “inactive” in each case. Besides, the compound was called inactive in [5], in [13] and in test [14]. In addition, the Potency in test [8] is 18.3 µM (active). For the same compound, in [15], the activation is -3.56% (inactive).

Regarding `O=C(O)[C@@H]1C[C@H](C(=O)O)N1`, the Potency result in [1], in [2], in [3], in test [4], in test [6] and in test [11] was “inactive” throughout. Further, the Potency result in [7], in test [12] and in test [17] was “inactive” throughout. For the same compound, the outcome in test [5], in test [13] and in [14] was inactive. For the same compound, the activation in test [15] is -0.25% (inactive).

As for `Cc1ccccc1CNc1ncnc2c1ncn2C1OC(CO)C(O)C1O` (stereo unspecified), the Potency entry in test [1], in [2], in [3], in test [4], in test [6] and in test [11] was “inactive” each time. Also, the Potency entry in [7] and in test [17] was “inactive” throughout. The compound was classed as inactive in test [5], in test [13], in test [14], in [18] and in test [10]. In test [8], the Potency was 13 µM (active). In test [15], the activation was 1.31% (inactive).

As for `Cc1cc(NC2CCCCC2)nc(-n2nc(C)cc2C)n1`, the Potency entry in test [1], in [2], in test [3], in [4], in [6] and in test [7] was “inactive” each time. Moreover, the Potency entry in [12] was “inactive”. Also, the result in test [5] and in [10] was inactive. In test [8], the Potency is 14.6 µM (active).

As for `CCN(CC)c1ncnc2c1ncn2[C@@H]1O[C@H](COP(=O)(O)OP(=O)(O)C(Br)(Br)P(=O)(O)O)[C@@H](O)[C@H]1O`, the Potency result in [1], in test [2], in test [4], in test [6], in [11] and in [7] was “inactive” in each case. The Potency result in test [12] and in test [8] was “inactive” each time. In addition, the call in [5] and in test [10] was inactive.

Regarding `Nc1ncnc2c1ncn2[C@@H]1O[C@H](COP(=O)(O)CP(=O)(O)OP(=O)(O)O)[C@@H](O)[C@H]1O`, the Potency entry in [1], in [2], in [4], in test [6], in test [11] and in test [7] was “inactive” in each case. Also, the Potency entry in test [12], in [8] and in test [9] was “inactive” throughout. In test [5], the compound was classed as inactive. For the same compound, in [9], the viability change was -5.53%.

Regarding `CCCCCCCC/C=C\CCCCCCCC(=O)NCCO`, the Potency result in [1], in test [2], in test [3], in test [4], in test [6] and in test [11] was “inactive” throughout. Further, the Potency result in test [12], in test [9], in test [16] and in [17] was “inactive” throughout. Further, the compound was classed as inactive in [5], in [13] and in test [14]. In addition, the activation in test [15] is 1.25% (inactive). Also, the viability change in test [9] amounted to 1.03%.

As to `CCCCC#Cc1nc(NC)c2ncn([C@@H]3O[C@H](CO)[C@@H](O)[C@H]3O)c2n1`, the Potency entry in test [1], in [2], in test [3], in [4], in test [6] and in test [11] was “inactive” each time. For the same compound, the Potency entry in test [7], in test [8] and in test [9] was “inactive” throughout. Moreover, the outcome in test [5] and in test [10] was inactive. Further, the viability change in [9] was determined as 2.21%.

Turning to `Oc1cc2c(cc1O)CN(C(=S)NCCc1ccc(Cl)cc1)CCC2`, the Potency result in [1], in [2], in test [6], in test [11], in test [12] and in test [9] was “inactive” each time. The Potency entry in [16] was “inactive”. Moreover, the Potency is 39.8 µM (active) and inactive in test [3]; 44.7 µM (active) in test [4]; 2 µM (active) in test [7]. The result in [13], in [14] and in test [10] was inactive. Moreover, the activation in [15] is 2.62% (inactive). For the same compound, in test [9], the viability change was -1.93%.

As to `CN1CCc2cc(NC(=O)Nc3cccnc3)ccc21`, the Potency result in [1], in [2], in [3], in [6], in test [7] and in [17] was “inactive” throughout. Further, the compound was called inactive in [5], in [13], in test [14] and in test [10]. Besides, the activation in test [15] was -2.62% (inactive).
